# In publication PMC5540273 (PLoS ONE, 2017):
# Experiments:
# [1] = system: JAK1(JH2domain-pseudokinase)
# IKK-beta = system: T1, IKK-beta
# T1 construct: gene IKBKB
# [2] = system: JAK2(JH1domain-catalytic)
# [3] = system: JAK1(JH1domain-catalytic)
# IKK-alpha = system: T2, IKK-alpha
# T2 construct: gene CHUK
# 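Note: kd values determined as follow-up on hits from a single-replicate KINOMEscan panel screen.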
smiles,measurement,setting,value
COc1ccc2nc(-c3cccc(C)n3)nc(Nc3ccncc3)c2c1 [GSK204919],Kd,[1],260 nM
O=S(=O)(c1ccc(-c2ccnc3[nH]ccc23)cc1)N1CCCC1 [GSK846226],Kd,IKK-beta,270 nM
same,Kd,[2],360 nM
CC(C)(C)c1ccc(C(=O)Nc2cn3cc(Cl)ccc3n2)cc1,Kd,IKK-beta,> 10000 nM
COc1ccc(CNC(=O)NC2CCN(c3ccnc(Nc4cc(OC)c(OC)c(OC)c4)n3)C2)cc1 (stereo not shown) [GSK1379748],Kd,[2],350 nM
CSc1nn2c(=O)cc(N3CCOCC3)nc2n1Cc1cccc(C(F)(F)F)c1C [GSK2363608],Kd,[2],> 10000 nM
Cc1nnc(-c2ccc3occ(-c4ccc(S(C)=O)cc4)c3c2)[nH]1 (stereo not shown),Kd,HIPK3,340 nM
same,Kd,[1],190 nM
Cc1ccc(NC(=O)Nc2cccc(Cl)c2)cc1-c1ccc(C(=O)Nc2ccncc2)cc1 [GSK1398468],Kd,IRAK3,> 10000 nM
Cc1cccc(-c2nc(Nc3ccc4[nH]ncc4c3)c3ccccc3n2)n1 [GW857175],Kd,[1],650 nM
CCn1c(-c2ccccn2)nc2cnccc21 [SB-736398],Kd,IRAK3,7500 nM
O=C(Nc1n[nH]c2nc(-c3nccs3)c(Br)cc12)C1CCCC1 [SB-742609],Kd,ICK,220 nM
Cc1c(O)cccc1Nc1ccnc2ccc(C(F)(F)F)cc12.Cl [GW466413],Kd,HUNK,> 10000 nM
CS(=O)(=O)c1ccc(-c2c(-c3ncn[nH]3)sc(N3CCOCC3)c2C#N)cc1,Kd,IRAK3,> 10000 nM
Cc1ccc(NC(=O)Nc2cc(C(C)(C)C)nn2-c2ccccc2)cc1 [GSK1014915],Kd,IRAK3,> 10000 nM
CS(=O)(=O)c1ccc(-c2nc3n(c2-c2ccncc2)CCC3)cc1 [SKF-105942],Kd,ICK,> 10000 nM
COc1cc2ncnc(Nc3ccc4nc(-c5ccccc5)[nH]c4c3)c2cc1OC.Cl [GW282450],Kd,INSR,> 10000 nM
Cc1ccc(NC(=O)Nc2cccc(C(F)(F)F)c2)cc1 [GSK955403],Kd,IRAK3,> 10000 nM
Cc1cc(N2Cc3ccccc3C2)nc(Nc2ccc(S(=O)(=O)N3CCOCC3)cc2)n1.Cl [GSK1669917],Kd,ICK,> 10000 nM
same,Kd,INSR,> 10000 nM
Cl.NC(=O)c1cccc(Nc2nccc(Nc3ccc(Oc4cccc(Cl)c4)c(Cl)c3)n2)c1 [GW659008],Kd,ICK,> 10000 nM
same,Kd,[2],400 nM
Cc1c(Cn2ccn3c(=O)cc(N4CCOCC4)nc23)cccc1C(F)(F)F [GSK2289044],Kd,[3],> 10000 nM
Cc1cccc(-c2cc(Nc3ccncc3)c3ccccc3n2)n1 [GSK223675],Kd,[2],> 10000 nM
O=C1NC(=O)C(N2CCc3ccccc32)=C1c1ccccc1Cl [SB-373598],Kd,IKK-alpha,> 10000 nM
